High-throughput results: PubChem BioAssay, several laboratories
Shown are actives, neighbours in structure and some others; about 0.99% of the full set was active somewhere.
RTF Ca sens act = cardiac RTF calcium sensitization. P19429+P45379. IANBD-labeled TnC RTF fluorescence at EC20 calcium; 0% EC20 calcium, 100% full calcium. activation, % at 7.2 µM. 340,000 tested, 0.24% active;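 active = activation above the mean over all tested compounds plus 3 SD, cut at about 30% in these data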;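 also: rise in fluorescence read as greater calcium sensitivity of cardiac thin filaments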
LANA DNA inh = inhibitors of KSHV LANA C-terminal domain DNA binding | AID 504423 | MBP-C-LANA/FAM-LBS DNA binding, fluorescence polarization | 340,000 tested, 0.078% active | inhibition, % at 9 µM;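 active = highest replicate inhibition at or above 60% at 9 µM, even if other replicates fall short; inactive = all replicates below 60% inhibition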
LANA-H2A inh = blocks KSHV LANA binding to histone H2A/H2B; 320,000 tested, 0.6% active; cell-free LANA-H2A/H2B peptide, fluorescence polarization; inhibition, % (test concentration not listed); AID 2629; Q9QR71; in the data active = inhibition mostly above about 10%, no sharp cut-off; inactive = mostly below about 6.7%
Keap1 Nrf2 FP = Keap1-Nrf2 (human) interaction inhibition; Q14145; Keap1 Kelch-Nrf2 peptide fluorescence polarization, 1536-well; inhibition, % at 9.4 µM; 340,000 tested, 0.15% active; AID 504523; in the data active = inhibition above about 12%; inconclusive = no clear call, values can overlap the other calls; inactive = below about 7.3%;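 also: human Keap1 Kelch domain with fluorescein labeled Nrf2 9mer peptide probe; higher means more block of Keap1 binding to Nrf2 peptide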
Target sequence (Q14145 whole entry, looked up, the tested form may be a part): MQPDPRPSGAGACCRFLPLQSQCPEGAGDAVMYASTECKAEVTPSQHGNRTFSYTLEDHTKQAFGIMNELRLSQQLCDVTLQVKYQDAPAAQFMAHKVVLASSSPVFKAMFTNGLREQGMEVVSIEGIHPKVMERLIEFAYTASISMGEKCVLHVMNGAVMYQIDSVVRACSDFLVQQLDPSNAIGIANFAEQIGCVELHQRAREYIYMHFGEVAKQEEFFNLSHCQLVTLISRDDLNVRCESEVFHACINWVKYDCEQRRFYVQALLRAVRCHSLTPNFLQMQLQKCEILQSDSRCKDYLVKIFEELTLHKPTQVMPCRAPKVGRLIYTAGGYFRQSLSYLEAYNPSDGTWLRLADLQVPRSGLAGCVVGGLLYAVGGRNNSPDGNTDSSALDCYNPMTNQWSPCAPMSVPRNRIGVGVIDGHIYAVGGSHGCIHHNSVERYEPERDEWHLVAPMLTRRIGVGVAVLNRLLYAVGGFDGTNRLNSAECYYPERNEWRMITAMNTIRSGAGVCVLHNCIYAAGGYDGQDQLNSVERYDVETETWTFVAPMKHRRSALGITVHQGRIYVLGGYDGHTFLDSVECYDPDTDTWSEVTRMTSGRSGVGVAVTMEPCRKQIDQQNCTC
RTF Ca sens inh = cardiac RTF calcium desensitization; P19429+P45379; IANBD-labeled cardiac RTF, Ca2+ fluorescence; inhibition, % at 7.15 µM; 340,000 tested, 0.12% active; AID 493244;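 active = inhibition above the mean inhibition of all tested compounds plus 3 SD, cut at about 17% in these data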;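 also: assay run at fixed EC70 calcium of 1.6 mM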
A number is an active result.

COc1cccc(CNC(=O)c2cccc(S(=O)(=O)N3CCN(c4ccc(F)cc4)CC3)c2)c1 was read as RTF Ca sens act inactive, LANA DNA inh inactive, LANA-H2A inh 21.7, Keap1 Nrf2 FP inactive and RTF Ca sens inh inactive.
For O=C(NCc1ccccc1)/C(=C\c1ccc(O)cc1)NC(=O)c1ccco1 the results were RTF Ca sens act inactive, LANA DNA inh inactive, LANA-H2A inh inactive, Keap1 Nrf2 FP inactive and RTF Ca sens inh inactive.
CNC(=O)/C(=C\c1ccco1)NC(=O)c1ccco1 was read as RTF Ca sens act inactive, LANA DNA inh inactive, LANA-H2A inh inactive, Keap1 Nrf2 FP inactive and RTF Ca sens inh inactive.
Screening O=S(=O)(NC1=NCCCCC1)c1ccc(Cl)cc1 returned RTF Ca sens act inactive, LANA-H2A inh active and RTF Ca sens inh inactive.
Screening C/C(=N/NC(=O)c1ccncc1)c1cc2ccc(O)cc2oc1=O returned RTF Ca sens act active, LANA DNA inh 74.7, LANA-H2A inh 87.2, Keap1 Nrf2 FP inactive and RTF Ca sens inh inactive.
O=C(NC1CC1)c1ccc(-n2cccc2)cc1 was read as RTF Ca sens act inactive, LANA DNA inh inactive, LANA-H2A inh 99.4, Keap1 Nrf2 FP inactive and RTF Ca sens inh inactive.
Screening CCCCNC(=O)C1CCN(C(=O)C2CCN(S(=O)(=O)c3ccc(C)cc3)CC2)CC1 returned RTF Ca sens act inactive, LANA DNA inh inactive, LANA-H2A inh 12.6, Keap1 Nrf2 FP inactive and RTF Ca sens inh inactive.
Screening CCOC(=O)c1ccccc1NC(=O)COC(=O)CN1C(=O)C2CC=CCC2C1=O (stereo unspecified) returned RTF Ca sens act inactive, LANA DNA inh inactive, LANA-H2A inh 162, Keap1 Nrf2 FP inactive and RTF Ca sens inh inactive.
CCOc1ccccc1C1C(C#N)=C(N)Oc2n[nH]c(CC)c21 (stereo unspecified) was read as RTF Ca sens act inactive, LANA DNA inh inactive, LANA-H2A inh inactive, Keap1 Nrf2 FP inactive and RTF Ca sens inh inactive.
Screening Cc1c(CN2CCN(C)C(CCO)C2)[nH]c2c(Cl)cccc12 (stereo unspecified) returned RTF Ca sens act inactive, LANA DNA inh inactive, LANA-H2A inh inactive, Keap1 Nrf2 FP inactive and RTF Ca sens inh inactive.
`Cc1ccccc1NC(=O)/C=C/c1ccc([N+](=O)[O-])s1` gave RTF Ca sens act inactive, LANA DNA inh inactive, LANA-H2A inh inactive, Keap1 Nrf2 FP inactive and RTF Ca sens inh inactive.
For COc1ccc(/C=C/C(=O)Nc2nnc(C(C)C)s2)cc1OC the results were LANA-H2A inh 20.
`COc1cc(/C=C/C(=O)OC(C)C(=O)Nc2c(C)n(C)n(-c3ccccc3)c2=O)ccc1O` (stereo unspecified) gave RTF Ca sens act inactive, LANA DNA inh inactive, LANA-H2A inh 118.9, Keap1 Nrf2 FP inactive and RTF Ca sens inh inactive.
Screening CC(/C=C/c1ccc(N(C)C)cc1)=N/N=C1/NC(=O)CC(C(=O)Nc2ccc(Cl)cc2)S1 (stereo unspecified) returned RTF Ca sens act 32, LANA DNA inh inactive, LANA-H2A inh inactive, Keap1 Nrf2 FP inactive and RTF Ca sens inh inactive.
For Cn1cc(/C=C/c2cc[n+](C)cc2)c2cc(Cl)ccc21 the results were RTF Ca sens act 206.4, LANA DNA inh inactive, LANA-H2A inh inactive, Keap1 Nrf2 FP inactive and RTF Ca sens inh inactive.
Nc1nnn(CC(=O)N/N=C/c2cccc(Cl)c2)n1 was read as RTF Ca sens act inactive, LANA DNA inh inactive, LANA-H2A inh inactive, Keap1 Nrf2 FP inactive and RTF Ca sens inh inactive.
`N#CC1=C(N)SC(N)=C(C#N)C1Cc1ccccc1` gave RTF Ca sens act 43, LANA DNA inh inactive, LANA-H2A inh inactive, Keap1 Nrf2 FP inactive and RTF Ca sens inh inactive.
Screening CCc1cc(C(=O)N2CCN(S(=O)(=O)c3ccccc3F)CC2)sc1C returned RTF Ca sens act inactive, LANA DNA inh inactive, LANA-H2A inh active, Keap1 Nrf2 FP inactive and RTF Ca sens inh inactive.
`CCN1CCN(Cc2c(O)ccc3c2O/C(=C\C=C\c2ccccc2)C3=O)CC1` gave RTF Ca sens act 140, LANA DNA inh inactive, LANA-H2A inh inactive, Keap1 Nrf2 FP inactive and RTF Ca sens inh inactive.
For CSc1ccc(/C=c2\s/c(=C\C(=O)C(C)(C)C)n(CC(=O)NCCC3=CCCCC3)c2=O)cc1 the results were RTF Ca sens act inactive, LANA DNA inh inactive, LANA-H2A inh inactive, Keap1 Nrf2 FP inactive and RTF Ca sens inh inactive.
For COc1cc(OC)cc(C(=O)N[C@H](C(=O)Nc2ccc3c(c2)OCO3)C(C)C)c1 the results were RTF Ca sens act inactive, LANA DNA inh inactive, LANA-H2A inh inactive, Keap1 Nrf2 FP inactive and RTF Ca sens inh inactive.
`O=C(Nc1ccc(Cl)c(Cl)c1)c1ccc(Cl)c(Cl)c1` gave RTF Ca sens act inactive, LANA DNA inh inactive, LANA-H2A inh inactive, Keap1 Nrf2 FP inactive and RTF Ca sens inh inactive.
Screening O=C(Cn1cc(C(=O)C2CC2)c2ccccc21)Nc1ccc(F)cc1 returned RTF Ca sens act inactive, LANA DNA inh inactive, LANA-H2A inh inactive, Keap1 Nrf2 FP inactive and RTF Ca sens inh inactive.
Screening Cc1ccc([C@H]2C(C(=O)O)=CC[C@@H](c3ccc(C)cc3)N2S(=O)(=O)c2ccc(C)cc2)cc1 returned RTF Ca sens act inactive, LANA DNA inh inactive, LANA-H2A inh active, Keap1 Nrf2 FP inactive and RTF Ca sens inh inactive.
For CC(NC(=O)COC(=O)C1CCN(c2ccc(C(F)(F)F)cn2)CC1)c1ccc(F)cc1 (stereo unspecified) the results were RTF Ca sens act inactive, LANA DNA inh inactive, LANA-H2A inh 17, Keap1 Nrf2 FP inactive and RTF Ca sens inh inactive.
COCC(=O)N1CCC(Oc2ccc(C(=O)N3CCCCCCC3)cc2)CC1 was read as RTF Ca sens act inactive, LANA DNA inh inactive, LANA-H2A inh inactive, Keap1 Nrf2 FP inactive and RTF Ca sens inh inactive.
For CC1(C)CC2CC(C)(CN2C(=O)COC(=O)c2cncc(Br)c2)C1 (stereo unspecified) the results were RTF Ca sens act inactive, LANA DNA inh inactive, LANA-H2A inh inactive, Keap1 Nrf2 FP inactive and RTF Ca sens inh inactive.
For CC1C/C(=C/c2ccncc2)C(=O)/C(=C/c2ccncc2)C1 (stereo unspecified) the results were RTF Ca sens act inactive, LANA DNA inh inactive, LANA-H2A inh inactive, Keap1 Nrf2 FP inactive and RTF Ca sens inh inactive.
CC(C)CCc1noc(CN2CCN(CC(=O)NC(C)C)CC2)n1 was read as RTF Ca sens act inactive, LANA DNA inh inactive, LANA-H2A inh inactive, Keap1 Nrf2 FP inactive and RTF Ca sens inh inactive.
COc1ccc(NC(=O)COC(=O)CCC(=O)c2cccs2)cc1OC was read as RTF Ca sens act inactive, LANA DNA inh inactive, LANA-H2A inh 23, Keap1 Nrf2 FP inactive and RTF Ca sens inh inactive.
Screening COc1ccc(NC(=O)CN2CCC(NC(=O)c3ccc(OC)cc3)CC2)cc1 returned RTF Ca sens act inactive, LANA DNA inh inactive, LANA-H2A inh inactive, Keap1 Nrf2 FP inactive and RTF Ca sens inh inactive.
For Oc1[nH]c2ccccc2c1N=Nc1ccc(F)cc1 the results were RTF Ca sens act 34.1, LANA DNA inh inactive, LANA-H2A inh inactive, Keap1 Nrf2 FP inactive and RTF Ca sens inh inactive.
For COc1ccc(C(=O)OCC(=O)NC2CC2)cc1S(=O)(=O)N(C)Cc1ccccc1 the results were RTF Ca sens act inactive, LANA DNA inh inactive, LANA-H2A inh inactive, Keap1 Nrf2 FP inactive and RTF Ca sens inh inactive.
